Compound activity from PubChem BioAssay.
HT1080 IDH1KD tx: kills HT-1080 cells with IDH1 knockdown | HT-1080 IDH1 knockdown viability, ATP luminescence, 48 h | Potency, µM (doses to about 46.1 µM), for inactives: at the top dose activity, negative = toxicity, hits mostly cytotoxic | actives 2% (n = 360,000) | AID 686971;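 note: potency is the fitted concentration of half-maximal effect; 0% = DMSO wells and -100% = cell-free medium wells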
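CellTiter-Glo luminescence after 48 h compound exposure at 37 degrees C of IDH1-knockdown HT-1080 cells in 5% FBS RPMI. %Activity scaled between DMSO wells and cell-free media wells, with curves fitted and assigned curve classes.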
TDP1 cell CPT: growth inhibition of DT40 Tdp1-/-;hTDP1 cells with camptothecin (screen for TDP1 inhibitors); chicken DT40 Tdp1-/-;hTDP1 cells + 20 nM CPT, ATP luminescence, 48 h; Potency, µM (series often up to 46.2 µM), without a hit: at the highest dose activity change, negative = growth inhibition, usual class: inhibitors; actives 12% (n = 420,000); AID 686979; note: potency is the fitted concentration of half-maximal effect; nearly all actives have a fitted effect of over 55% in size
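Chicken DT40 Tdp1-/- cells complemented with human TDP1, 400 cells/well, exposed to compounds plus 20 nM camptothecin for at least 48 h at 37 C; viability read as ATP content by CellTiter-Glo luminescence.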
ALOX12 inh: inhibitors of human 12S-lipoxygenase ALOX12. AID 1671190. actives 1.1% (n = 580,000). purified 12hLO, xylenol orange hydroperoxide absorbance. Potency, µM (titrated, usually from 108 µM), for inactives: top-dose activity change, negative = inhibition, actives largely listed as inhibitors; note: potency is the fitted concentration of half-maximal effect
Target sequence (P18054 whole entry, looked up): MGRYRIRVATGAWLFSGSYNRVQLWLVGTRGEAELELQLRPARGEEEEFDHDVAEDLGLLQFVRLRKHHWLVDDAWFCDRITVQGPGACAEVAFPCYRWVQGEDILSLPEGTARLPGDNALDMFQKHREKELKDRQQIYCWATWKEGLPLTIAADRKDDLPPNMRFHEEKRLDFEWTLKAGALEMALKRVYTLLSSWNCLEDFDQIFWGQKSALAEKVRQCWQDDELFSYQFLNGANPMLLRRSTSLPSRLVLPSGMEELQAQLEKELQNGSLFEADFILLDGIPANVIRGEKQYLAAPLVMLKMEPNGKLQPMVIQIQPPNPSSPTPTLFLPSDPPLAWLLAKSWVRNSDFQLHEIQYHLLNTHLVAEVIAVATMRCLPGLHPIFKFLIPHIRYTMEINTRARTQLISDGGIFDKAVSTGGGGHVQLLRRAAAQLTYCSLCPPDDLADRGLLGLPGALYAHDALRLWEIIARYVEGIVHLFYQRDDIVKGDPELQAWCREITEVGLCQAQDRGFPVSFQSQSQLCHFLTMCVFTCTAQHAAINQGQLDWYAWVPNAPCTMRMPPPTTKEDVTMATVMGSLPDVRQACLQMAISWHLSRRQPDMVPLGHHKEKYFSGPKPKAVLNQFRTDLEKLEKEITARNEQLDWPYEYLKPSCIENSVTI
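Purified human 12hLO at 150 nM in 25 mM Hepes, 0.01% Triton X-100, pH 7.0, preincubated 15 min at room temperature with compound. Reaction started with 40 uM arachidonic acid, 30 min at room temperature. Hydroperoxide measured by Fe-xylenol orange, 573/405 nm absorbance ratio.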
IL1B secr inh: inhibitors of inflammasome signaling (IL-1 beta secretion); THP-1 LPS/ATP IL-1B secretion, AlphaLISA, 16 h; hits give low values; activity change, % at 57.5 µM; actives 4.7% (n = 360,000); in the data active = activity change below about -50%; inconclusive = mostly about -30% to -49%
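Secreted IL-1B measured by AlphaLISA bead assay after 16 h compound exposure of THP-1 cells; compounds (final up to 57.5 uM) added 1 h before LPS (250 ng/mL) and ATP (1.25 mM) stimulation; lower signal means less secretion.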
HT1080-NT tox: kills 2HG-producing HT-1080-NT fibrosarcoma cells; actives 1.6% (n = 360,000); HT-1080-NT fibrosarcoma viability, CellTiter-Glo ATP luminescence, 48 h; AID 686970; Potency, µM (highest dose often 46.1 µM), for the others: at the top dose activity, negative = less viability, actives largely listed as cytotoxic;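 note: NT is the 2HG producing partner of a matched IDH1 knockdown line; potency is the fitted concentration of half-maximal effect; 0% = DMSO-treated cells and -100% = media-only wells without cells; nearly all actives have a fitted effect of over 55% in size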
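Viability by CellTiter-Glo luminescence after 48 h compound exposure at 37C of HT-1080-NT cells (750/well, RPMI, 5% FBS). % activity scaled between DMSO wells and medium-only wells, then curve-fitted and categorized by curve class.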
TDP1 cell noCPT: qHTS for Inhibitors of human tyrosyl-DNA phosphodiesterase 1 (TDP1): qHTS in cells in absence of CPT; DT40 Tdp1-/- hTDP1 cells, no CPT, ATP luminescence, 48 h; Potency, µM (highest dose often 46.2 µM), without a hit: at the top dose activity change, negative = growth inhibition, hits mostly inhibitors; actives 15% (n = 420,000); note: potency is the fitted concentration of half-maximal effect; nearly all actives have a fitted effect of over 55% in size
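DT40 Tdp1-/-;hTDP1 cells, no CPT (DMSO vehicle only), 400 cells/well; compounds pin-transferred; ≥48 hr, 37 °C; CellTiter-Glo 30 min RT dark, luminescence read.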
Numbers without * were called inactive; ? = inconclusive; . = no result shown; [ ] = remark or other dose. This is one part of a sample in which hits are shown more often than they occur. Unless noted, calls come from the whole dose curve; as a rule, active = well fitted curve in the direction sought with a large enough effect; inconclusive = small, poorly fitted or top-dose-only effect, or another doubt; inactive = no such curve, though single readings can be large; an effect the other way counts as inactive or inconclusive. Unless noted, % is set by controls: 0 for no effect and ±100 for the full control effect.

SMILES	HT1080 IDH1KD tx	TDP1 cell CPT	ALOX12 inh	IL1B secr inh	HT1080-NT tox	TDP1 cell noCPT
Cc1ccc2oc(C(=O)N(C)CCOc3ccc(F)cc3)cc(=O)c2c1	.	.	-20%	.	.	.
COc1ccc(NS(=O)(=O)c2cccc(NC(=O)c3ccc(Cl)nc3)c2)cc1	6.5µM*	1.2µM*	-13%	-9	1.6µM*	3.3µM*
CC(C)C[C@H]1CN(CCCC[C@H]2CNC(=O)C(=O)N2CCC2CCCCC2)C(=O)C(=O)N1CC1CCCCC1	1%	16µM*	?	-24	11%	18µM*
O=C(Nc1c(C(=O)Nc2ccccc2F)oc2ccccc12)c1cc2ccccc2o1	.	-1%	-17%	.	.	?
COC(=O)c1ccc(N2C(c3cc(OC)cc(OC)c3)=Cc3ccc(-c4ccc(C(N)=O)cc4)cc3C2CC(=O)C2CC2)cc1 (stereo unspecified)	-25%	?	-5%	6	-15%	18µM*
C[C@@H]1CCCCO[C@@H](CN(C)CC2CCCCC2)[C@@H](C)CN([C@H](C)CO)C(=O)c2cc(NS(=O)(=O)c3ccc(Cl)cc3)ccc2O1	?	16µM*	?	?	16µM*	13µM*
CC(=O)Oc1ccc2cc(-c3nc(-c4ccc(C)cc4)no3)c(=O)oc2c1	.	.	-20%	.	.	.
COc1cccc(C2=CC(=O)C[C@H](c3ccc(Cl)cc3)C2)c1OC	-10%	23µM*	-14%	?	-17%	?
CSc1ccccc1NC(=O)COc1ccc(Cl)cc1Cl	-21%	?	-23%	0	-16%	-26%
COc1ccc2c(C)c(CC(=O)N3CCC(O)(c4ccc(Cl)cc4)CC3)c(=O)oc2c1	.	.	-7%	.	.	.
CCNC(=O)c1ccccc1SCC(=O)Nc1ccc(F)cc1	14%	16µM*	-9%	-8	12%	?
CCCCN(CC)Cc1ccc(CNC(=O)Nc2ccc(Cl)cc2)o1	?	3.3µM*	?	-62*	?	5.8µM*
CSCCC(NC(N)=O)C(=O)N(C)CC(=O)Nc1cc(C)ccc1C (stereo unspecified)	-7%	-4%	-3%	6	-2%	3%
Cc1cccc(C)c1OCCn1c(C2CC(=O)N(c3cccc(Cl)c3)C2)nc2ccccc21 (stereo unspecified)	.	16µM*	-19%	.	.	13µM*
CCCCNC(=O)C[C@@H]1C[C@@]2(C(=O)OC)CCCCC=C2N(CCC2=CCCCC2)C1=O	-21%	?	?	?	-1%	18µM*
CCNC(=S)Nc1ccc2c(c1)c(=O)n(C)n2Cc1cccc(C(F)(F)F)c1	-8%	?	?	13	-5%	23µM*
c1cnc2[nH]cc(-c3nc4ccncc4[nH]3)c2c1	.	.	41%[176 µM]	.	.	.
O=[n+]1cc(-c2ccccc2)n([O-])c2ccccc21	.	.	-19%	.	.	.
Cc1cccc(C(=O)Nc2ccccc2SCc2ccsc2)c1	.	.	-10%	.	.	.
COc1cc(C2c3cc4c(cc3OC(N3CCCCC3)C2C)OCO4)cc(OC)c1O (stereo unspecified)	-21%	?	-16%	25	-10%	?
Cc1ccc2nc(C)c(C(=O)NCc3ccc(N4CCCCCC4)nc3)cc2c1	.	.	-11%	.	.	.
Cc1ccc(-c2nnc(NC(=O)c3ccc([N+](=O)[O-])o3)o2)c(C)c1	?	16µM*	?	?	?	13µM*
Cc1cc(C)n(CCC(=O)N[C@@H]2CN(Cc3ccncc3)C[C@H]2CN(C)C)n1	.	.	75%	.	.	.
NS(=O)(=O)c1ccc(NC(=O)COC(=O)c2cn(-c3ccccc3)nc2-c2ccc(F)cc2)cc1	?	?	9%	-2	-22%	?
CCOC(=O)C1=NS(=O)(=O)NC(C)=C1	9%	-11%	-6%	19	1%	-9%
SMILES	HT1080 IDH1KD tx	TDP1 cell CPT	ALOX12 inh	IL1B secr inh	HT1080-NT tox	TDP1 cell noCPT
Cc1ccc(/C(O)=C/C(=O)C(=O)NNC(=O)C(O)(c2ccccc2)c2ccccc2)cc1	?	-5%	?	0	?	-10%
COc1ccc(S(=O)(=O)N(C)C[C@H]2Oc3ncc(C#CC4(O)CCCC4)cc3C(=O)N([C@@H](C)CO)C[C@@H]2C)cc1	-2%	9.2µM*	?	-28	-1%	?
O=C(NNc1ccccc1)c1ccccc1	-18%	-24%	-16%	18	?	-15%
Cn1nc(C(=O)Nc2ncc(Cc3ccc(Cl)cc3)s2)c2ccccc2c1=O	.	.	-8%	.	.	.
O=c1c2cc(Cl)ccc2nc(-c2ccc(Cl)c(Cl)c2)n1O	14%	5.2µM*	-19%	15	1%	5.2µM*
CC(=O)c1cccc(NC(=O)Cn2cnnc2C#N)c1	.	.	-8%	.	.	.
COc1cc(/C=C2\Oc3cc(OS(=O)(=O)c4ccc(C)cc4)ccc3C2=O)cc(OC)c1OC	.	.	-20%	.	.	.
COc1ccc2c(-c3cc4ccc(OCc5ccc(F)cc5)cc4oc3=O)cc(=O)oc2c1	5%	7.3µM*	-25%	-9	18%	12µM*
CCOc1ccc2nc(N(CCN(C)C)C(=O)c3ccc4c(c3)CCCC4)sc2c1	-9%	?	.	-65*	-11%	?
O=C(CSc1nc(-c2ccc(F)cc2)cs1)NCC1CCCO1 (stereo unspecified)	-3%	-27%	-6%	-13	2%	21µM*
CCn1c(SCC(=O)NC2CCCCC2)nnc1-c1cc2cccc(OC)c2o1	2%	?	0%	-26	-10%	23µM*
CC1CCN(CC2CCCN(C(=O)c3cnccn3)CC2)CC1 (stereo unspecified)	.	.	45%	.	.	.
COc1cccc(C(=O)N2CCC[C@H]2c2nc(-c3ccccc3)no2)c1	.	.	10%	.	.	.
CC(C)C(=O)Nc1cccc(NC(=S)NC(=O)c2ccccc2Cl)c1	-11%	?	-1%	-15	1%	18µM*
COC(=O)Cn1c(=O)c2c(nc(-n3nc(C)cc3C)n2C)n(C)c1=O	.	.	0%	.	.	.
CN(Cc1ccccc1)Cc1nc2c(c(=O)n(C)c(=O)n2C)n1Cc1ccccc1Cl	-1%	26µM*	1%	-7	-25%	12µM*
COc1ccc(NC(=O)CSc2nc(-c3cccs3)cc(C(F)(F)F)n2)c(OC)c1	.	16µM*	-9%	.	.	21µM*
CC1(C(=O)NS(=O)(=O)C2CC2)CCCN(C(=O)c2cccc(C(F)(F)F)c2)C1 (stereo unspecified)	8%	?	-5%	40	21%	4.1µM*
COc1ccc(NC(=O)C2CCN(S(=O)(=O)c3c(C)noc3/C=C/c3cccs3)CC2)cc1Cl	.	?	-10%	.	.	?
CCc1c(C)c2ccc(O)c(CN3CCN(c4ccc(F)cc4)CC3)c2oc1=O	.	21µM*	-11%	.	.	?
CC(Cc1cccnc1)NC(=O)c1cc(COc2c(F)cccc2F)on1 (stereo unspecified)	1%	?	0%	-2	1%	?
COc1ccccc1-c1noc(-c2ccc(NCc3ccco3)c([N+](=O)[O-])c2)n1	.	12µM*	-12%	.	.	12µM*
COc1ccc(NS(=O)(=O)c2cccc(C(=O)NCC(c3ccccc3)N(C)C)c2)cc1 (stereo unspecified)	2%	?	1%	-3	0%	-21%
